According to ChEMBL document CHEMBL4513154, “CO-ADD screening of Jain University (India) compounds”:
Results with a measured potency or affinity are listed apart.

What was measured:
[1] = tested on: Staphylococcus aureus; conditions: Concentration 32 ug.mL-1; ASSAY_TEST Inhibition of Bacterial Growth; detection method Absorption (OD600); MEDIA CAMHB; plate type 384well; NBS; CORNING #3640; time 18 hr
[2] = tested on: Escherichia coli; conditions: Concentration 32 ug.mL-1; ASSAY_TEST Inhibition of Bacterial Growth; detection method Absorption (OD600); MEDIA CAMHB; plate type 384well; NBS; CORNING #3640; time 18 hr

Compound	Inhibition [1] [%]	Inhibition [2] [%]
Clc1ccc2c(c1)nc(-c1cscn1)n2Cc1ccc(Cl)nc1	-10.99	-7.54
Clc1ccc(Cn2c(-c3cscn3)nc3c(Cl)cccc32)cn1	-6.34	-8.9
Clc1ccc(Cn2c(-c3cscn3)nc3ccccc32)cn1	3.88	-1.48
